The source of these data is PubChem BioAssay AID686970 (National Center for Advancing Translational Sciences (NCATS), 2013).

Among all 360,000 compounds or so, about 6,000 (1.7%) were called active. Roughly 8% stayed inconclusive and do not appear here. This is one part of a sample in which actives are shown more often than they occur. Values without a mark were called inactive. Calls follow the shape of the dose curve; as a rule, active = well fitted cell-killing curve with a large enough effect; inconclusive = small, poorly fitted or top-dose-only effect, or effect the other way; inactive = flat fitted curve, though single readings scatter.
Potency is read from the fitted curve at half-maximal effect.

This test is described as follows: qHTS for induction of synthetic lethality in tumor cells producing 2HG: qHTS for the HT-1080-NT fibrosarcoma cell line. Also: nearly all actives have a fitted effect of over 55% in size. The note with it: HT-1080-NT fibrosarcoma viability, CellTiter-Glo ATP luminescence, 48 h; series mostly up to 46.1 µM; activity, negative = less viability: at the top concentration. The text has this:
Unbiased genomic sequencing for 22 glioma genomes found recurrent mutation of IDH1 on chromosome 2q33, a gene encoding the cytosolic isoform of IDH1 associated with the tricarboxylic acid cycle (TCA) that catalyzes the oxidative decarboxylation of isocitrate, yielding alpha-ketoglutarate and CO2 via NADP+ to NADPH conversion. Subsequent studies confirmed the recurrent IDH mutations in up to 70% of secondary gliomas and in 10% of AML cases. In addition, the somatic mutation of cancer-associated IDH1 is a point mutation resulting in various amino-acid substituents at Arginine132 (IDH1 R132), a key residue found in the enzyme's active site that when mutated, results in the loss-of-function in metabolizing isocitrate but confers a gain-of-function to produce the oncometabolite 2-hydroxyglutarate (2HG). This in effect defines IDH1 as an oncogene and provides an extraordinary opportunity to discover chemical probes against mutant IDH1 that may translate into much needed new therapies for glioma and AML patients.
This assay aims to perform a synthetic lethal screen for chemical probes specific for 2HG-producing tumor cells using matched paired cell lines (1) HT-1080-NT fibrosarcoma cell line that overproduces 2HG and (2) HT-1080-IDH1KD cell line which has IDH1 expression knocked-down. Desirable compounds are toxic to the NT fibrosarcoma cells but not to the IDH1KD cell line. The data in this AID corresponds to the results of the qHTS against the HT-1080-NT fibrosarcoma cell line.
[1] Dang L, Jin S, Su SM. IDH mutations in glioma and acute myeloid leukemia. Trends of Mol Med. 2010; 16(9): 387-97.
[2] Dang L et al. Cancer-associated IDH1 mutations produce 2-hydroxyglutarate. Nature. 2010; 465(7300):966.
NIH Molecular Libraries Probe Production Centers Network [MLPCN]
NIH Chemical Genomics Center [NCGC]
Assay Submitter (PI): Lenny Dang Ph.D., Agios Pharmaceuticals
Suspensions of trypsinized HT-1080-NT cells were dispensed into white, tissue culture-treated, solid 1536-well plates at 5uL/well (750 cells/well final concentration) in RPMI medium supplemented with 5% FBS. Plates were incubated at 37 degrees C for 2 hours, after which 23 nL of compounds or DMSO were delivered to each well using a pin tool. Plates were then incubated at 37 degrees C for an additional 48 hours. CellTiter-Glo viability reagent (Promega) was dispensed into wells (2.5uL/well) and incubated at room temperature for 10 minutes. The plates were measured on a PerkinElmer ViewLux plate reader for luminescent signal (clear filter, 1 sec exp). DMSO-treated control wells and media-only (no cells) control wells were used to normalize %Activity of identified toxic compounds; DMSO-treated wells corresponded to 0%Activity (100% viability), while media-only controls were used to normalize 100%Activity (0% viability).
Concentration-response curves were fitted to the signals arising from the resulting luminescence. The concentration-effect curves were then classified based on curve quality (r2), response magnitude and degree of measured activity, and compounds were subsequently categorized based on their curve class.
`C#CCOCCOCCOCCNc1nc(N2CCN(C(=O)CCCCCCCCCCNC(=O)[C@H]([C@@H](C)CC)n3cc(CCCCN=C(N)N)nn3)CC2)nc(N2CCN(C(=O)CCCCCCCCCCNC(=O)[C@H](CO)n3cc(CCCSC)nn3)CC2)n1`: the Potency was 23.1 µM (active).
As for `O=C(CNC(=O)N1CC(=O)Nc2ccccc21)Nc1ccc(Br)cc1F`, the “activity, negative = less viability” value was 2.75%.
Turning to `COc1ccc(CNC(=O)C2CC(c3ccc(C(F)(F)F)cc3)=NO2)cc1` (configuration not stated), the “activity, negative = less viability” value is -10.4%.
Still for that read-out and setting: with `COc1cccc(-n2nc(C(=O)N3CCN(Cc4ccccc4)CC3)c3ccccc3c2=O)c1` the figure was -15.9%; with `c1ccc2c(c1)nnn2-c1ccncc1`, -1.78%.
Same read-out and setting: the result for `Cc1ccc(NS(=O)(=O)c2ccc(C(C)(C)C)cc2)cn1` reads 1.12%.
As for `COc1cc(C(=O)N(C)Cc2cccc(OC)c2OC)ccc1OCC(=O)Nc1cccc(C(F)(F)F)c1`, the Potency is 8.2 µM (active).
With `O=C(Nc1ccccc1)c1nnsc1S(=O)(=O)c1ccc(Cl)cc1`, the Potency is 20.6 µM (active).
`CS(=O)(=O)Nc1cccc(C2=NN(C(=O)c3cccc(F)c3)C(c3cccs3)C2)c1` (configuration not stated): the “activity, negative = less viability” value is -17.5%.
The same measure, in the same setting: the result for `CCOC(=O)CNC(=O)N1c2ccccc2Sc2ccccc21` reads 0%; that for `CCCCC(=O)N(C)c1c(CC)nc2c(OCc3ccc(S(C)(=O)=O)cc3)cccn12`, -15%.
In the case of `CCCCOCCCNC(=O)C[C@@H]1C[C@@]2(C(=O)OCC)CCCC=C2N(CCC2=CCCCC2)C1=O`, the Potency is 16.4 µM (active).
Regarding `CC1(c2ccccc2)NC(=O)N(CC(=O)Nc2cc(Cl)ccc2N2CCOCC2)C1=O` (configuration not stated), the “activity, negative = less viability” value was -1.63%.
`CCC1OC(C2CC2)CC2=C1C(=O)OC(C)(C)O2` (configuration not stated): the “activity, negative = less viability” value is 14.2%.
Still for that read-out and setting: the result for `Cc1cccc(C)c1NC(=O)CNC(=O)c1ccc(N2CCOCC2)c([N+](=O)[O-])c1` reads -0.0226%; that for `NC(=O)Cn1cc(/C=N\NS(=O)(=O)c2ccccc2)c2ccccc21`, 0.259%; that for `COc1ccc([C@H]2CC(=O)C[C@@H](CCn3cc(CC4CCCC4)nn3)O2)cc1`, 2.3%.
Take `CC(Nc1nc(C(F)(F)F)nc2ccccc12)c1cccs1` (configuration not stated): the Potency was 20.6 µM (active).
`CCCOc1ccc(C(=O)CCC(=O)OC(C)C(=O)Nc2ccc(NC(C)=O)cc2)cc1` (configuration not stated): the “activity, negative = less viability” value was 4%.
Same read-out and setting: the result for `COc1cccc(NC(=O)C2(C)CCN2Cc2ccccc2Cl)c1` (configuration not stated) reads -22.6%.
Turning to `O=C(CSc1nc2cccc(F)c2c(=O)n1-c1ccccc1)Nc1ccc2c(c1)CCC2`, the “activity, negative = less viability” value is 11.2%.
Still for that read-out and setting: the result for `N#CCSc1ccccc1NC(=O)CN1C(=O)NC(CCc2ccccc2)C1=O` (configuration not stated) reads -11.4%.
Still for that read-out and setting: with `CC1=CC(C)(C)NC(=S)N1NC(=O)c1ccccc1Cl` the figure was 6.28%.
For `O=C(COC(=O)Cc1ccc(Cl)cc1Cl)NCc1ccco1`, the “activity, negative = less viability” value is 0.36%.
Same read-out and setting: with `COc1ccc(CNC(=O)[C@H](Cc2c[nH]c3ccccc23)NC(C)=O)cc1OC` the figure was 12.4%; with `CCOC1=C2CN(S(=O)(=O)c3ccc(C)cc3)[C@H](c3cccs3)C[C@H]2[C@H]2C(=O)N(c3ccccc3)C(=O)[C@H]2C1`, 14.8%; with `COc1ccc(C2=Nc3ccccc3NC(=O)C2N(C(=O)c2cc3ccccc3[nH]2)c2ccccc2)cc1` (configuration not stated), -15.6%.
For `COc1ccc(CC(=O)NC2CCSc3ccccc32)cc1OC` (configuration not stated), the “activity, negative = less viability” value is 0%.
On the same count and under the same terms, with `Cc1ccccc1S(=O)(=O)NC(=O)C1(C)CCN1C(=O)Cc1ccc(Cl)cc1Cl` (configuration not stated) the figure was 0.417%; with `CCCCn1nnnc1C1(C)CCC(=O)N1Cc1ccc(OC)c(OC)c1` (configuration not stated), 18%; with `CCNC(=O)C1(C)CCCN(C(=O)c2c(C)noc2C)C1` (configuration not stated), 17.7%.
Regarding `O=C1C(Cl)=C(Oc2ccccc2)C(=O)c2ccccc21`, the Potency is 4.11 µM (active).
For `Clc1ccc(-c2cc(C3CCNCC3)[nH]n2)c(Cl)c1`, the Potency is 23.1 µM (active).
Take `COc1cc(C#Cc2ccc3cc(CCCO)oc(=O)c3c2)cc(OC)c1`: the Potency was 4.61 µM (active).
Take `O=C(Nc1ccccc1Cl)/C(Cl)=C(\Cl)S(=O)c1ccccc1` (configuration not stated): the Potency was 20.6 µM (active).
As to `CC1(C(=O)NS(=O)(=O)c2ccccc2)CCN1C(=O)C/C=C/c1ccccc1` (configuration not stated), the “activity, negative = less viability” value was 1.36%.
With `CC(C)c1ccc(CC(=O)N2CCC2(C)C(=O)NS(=O)(=O)c2ccc(C(C)(C)C)cc2)cc1` (configuration not stated), the “activity, negative = less viability” value was 2.38%.
As for `O=c1[nH][nH]c2c1[C@H](c1ccc(Cl)cc1)O[C@H](CCc1ccccc1)C2`, the “activity, negative = less viability” value is -25.7%.
As to `COC(=O)c1ccc(NCc2cc(O)ccc2O)cc1`, the Potency is 16.4 µM (active).
As for `COc1ccc(NC(=O)CCCOc2ccc(C(C)=O)cc2)cc1S(=O)(=O)N1CCCCC1`, the “activity, negative = less viability” value is -10.6%.
The same measure, in the same setting: with `COc1cccc(/C=C2\SC(=S)N(CCCC(=O)N3CCOCC3)C2=O)c1` the figure was 0.898%.
In the case of `COc1ccc(CC(NC(C)=O)C(=O)NC2CCN(C(=O)c3ccc(OC)c(OC)c3)CC2)cc1OC` (configuration not stated), the “activity, negative = less viability” value was 8.35%.
On to `Clc1cccc(N=C2NN=C(c3ccc4c(c3)OCCO4)CS2)c1`, for which the Potency is 10 µM (active).
For `COC(=O)[C@]12CCCCC=C1N(CCC1=CCCCC1)C(=O)[C@H](CC(=O)N1CCSCC1)C2`, the “activity, negative = less viability” value was -10.5%.
On the same count and under the same terms, the result for `CC(NC(=O)c1ccccc1)C(=O)Nc1ccccc1` (configuration not stated) reads 7.26%; that for `C[C@@H]1CN([C@@H](C)CO)C(=O)c2cc(Br)cnc2O[C@@H]1CN(C)C(=O)C1CCCCC1`, 5.55%; that for `Cc1occc1C(=O)NNC(=S)NCC(C)C`, 1.03%.
With `Cc1ccccc1CN1C(=O)CSCC1(C)C(=O)Nc1c(C)cccc1C` (configuration not stated), the “activity, negative = less viability” value was 9.72%.
On the same count and under the same terms, with `O=C(O)C(=Cc1ccc([N+](=O)[O-])cc1)CCc1ccccc1` the figure was -1.78%; with `O=C(Nc1cccc(F)c1)NC1CCCCCCC1`, -29.5%.
In the case of `Cc1onc(-c2ccccc2)c1-c1nnc(COC(=O)c2ccc(N(C)C)cc2)o1`, the “activity, negative = less viability” value was -9.65%.
On the same count and under the same terms, the result for `NC(CSC(c1ccccc1)(c1ccccc1)c1ccc(-c2ccccc2)cc1)C(=O)O` (configuration not stated) reads -1.58%.
